Reference: PubChem BioAssay (NCI)
Compounds without any hit were thinned out: in the full panel of roughly 83,000, 20% have a hit.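 Percent growth is the endpoint: 0 to 100 indicates growth inhibition (40 means 60% inhibition), 0 means no net growth, and negative values indicate cell death.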 A number with no mark means an inactive call. The source made the active and inactive calls. Rule for the calls: active = growth percent below 10; inactive = the rest.

Experiments:
Assay in all cases: NCI-60 one-dose screen, 48 h (100 = growth as untreated, 0 = no growth, -100 = all killed)
Conditions in all cases: 10 µM unless noted
RPMI-8226 leukemia = test system: RPMI-8226 leukemia
OVCAR-8 ovarian = test system: OVCAR-8 ovarian
OVCAR-5 ovarian = test system: OVCAR-5 ovarian
OVCAR-4 ovarian = test system: OVCAR-4 ovarian
SK-OV-3 ovarian = test system: SK-OV-3 ovarian
IGROV1 ovarian = test system: IGROV1 ovarian
OVCAR-3 ovarian = test system: OVCAR-3 ovarian
HS 578T breast = test system: HS 578T breast
NCI/ADR-RES ovarian = test system: NCI/ADR-RES ovarian
SR leukemia = test system: SR leukemia

Compound	growth (RPMI-8226 leukemia)	growth (OVCAR-8 ovarian)	growth (OVCAR-5 ovarian)	growth (OVCAR-4 ovarian)	growth (SK-OV-3 ovarian)	growth (IGROV1 ovarian)	growth (OVCAR-3 ovarian)	growth (HS 578T breast)	growth (NCI/ADR-RES ovarian)	growth (SR leukemia) [%]
Cc1nn(-c2ccc(Br)cc2)c2nc(CCl)[nH]c(=O)c12	-53.9% (active)	102%	102%	116%	106%	97.4%	116%	108%	104%	–
O=S(=O)(Nc1ccc(C2CC2)cc1)c1ccc(-c2cnc(C3CC3)o2)cc1	–	80.2%	94.2%	67.1%	87%	58.2%	–	69%	47.7%	31.1
CC(C)(C)OC(=O)N1CCN(S(=O)(=O)/N=C2\NC(=O)NC2=C(Cl)Cl)CC1	–	100%	101%	100%	–	84%	104%	72.9%	99%	23.6
O=C1c2c(c3c4cccnc4[nH]c3c3ccc4ccccc4c23)C(=O)N1CCN1CCCCC1	–	49.5%	88.6%	95.2%	62.9%	42.8%	–	105%	41.2%	15.4
O=c1cc(-c2ccccc2)nc2sc(-c3c[nH]c4ccc(Br)cc34)nn12	112%	106%	100%	105%	110%	98.9%	–	113%	101%	–
C/C(=C(/c1ccc(O)cc1)c1ccc(OCCN2CCCC2)cc1)c1ccc(Cl)cc1	-4.71% (active)	64.6%	60.1%	65.4%	76.7%	55.4%	–	48.4%	64.2%	–
Clc1ccccc1/C=C/c1nn2c(-c3ccncc3)nnc2s1	101%	103%	109%	103%	121%	102%	–	97.7%	106%	–
CC1COc2c(N3CCN(C)CC3)c(F)cc3c(=O)c(C(=O)N/N=C/c4cc[nH]c4)cn1c23 (stereo not drawn)	–	19.4%	77.8%	44.6%	61.6%	26.6%	–	67.5%	94.2%	–
C=CCn1c(SCC(=O)Nc2cccc(C(=O)/C=C/c3ccc(C)cc3)c2)nc2ccccc2c1=O	27.1%	82.1%	101%	84.9%	113%	95.8%	–	101%	84.5%	–
C=CCn1c(SCC(=O)Nc2cccc(C(=O)/C=C/c3cc(OC)c(OC)c(OC)c3)c2)nc2ccccc2c1=O	-9.52% (active)	-14.7% (active)	17.4%	–	132%	49.3%	–	82%	27.1%	–
COc1ccc([C@H]2[C@H](O)C(=O)N2c2cc(OC)c(OC)c(OC)c2)cc1	22.8%	2.46% (active)	29.5%	–	37.7%	29.6%	–	16.6%	18%	–
C=C(C)[C@@H]1CC[C@]2(C)[C@H](CC=C3[C@@H]4CC(C)(C)CC[C@]4(C(=O)NCC#CCN4CCN(C)CC4)CC[C@]32C)[C@@]1(C)CCC#N	42.4%	85.9%	89.8%	70.6%	94.5%	54.3%	–	71.7%	62.5%	–
Cn1cc(-c2nn3c(=O)cc(-c4ccccc4)nc3s2)c2cc(F)ccc21	69.2%	36.6%	75.1%	47.5%	68.4%	65.2%	–	60.9%	42.2%	–
Cc1cc(=O)n2nc(-c3c[nH]c4ccccc34)sc2n1	128%	98.7%	101%	104%	103%	89.9%	–	96.4%	98%	–
CC1(C)CC[C@]2(C(=O)N3CCCN(CC#N)CC3)CC[C@]3(C)C(=CC[C@@H]4[C@@]5(C)CC[C@H](O)C(C)(C)[C@@H]5CC[C@]43C)[C@H]2C1	19.9%	55.7%	84.1%	86.7%	83.7%	66.1%	–	78.8%	57.2%	–
COc1ccc2c(C3=C(c4cn(C)c5ccccc45)C(=O)NC3=O)coc2c1	11.6%	41%	43%	79%	47.6%	47.2%	–	9.64% (active)	25.1%	–
CCOC(=O)C1=C(C)Nc2nnc(Nc3ccccc3)n2C1c1ccccc1 (stereo not drawn)	–	72.5%	91.2%	34.6%	94.6%	62.8%	5.94% (active)	75.8%	–	–
COc1ccc([C@@H]2[C@@H](O)C(=O)N2c2cc(OC)c(OC)c(OC)c2)cc1	20.3%	2.57% (active)	24.8%	59.3%	37.2%	27.9%	–	10.6%	13.9%	–
COc1cc(C2CC(c3ccc(Nc4nc(NCCO)nc(Nc5ccc(Cl)cc5)n4)cc3)=Nc3c(N)nc(N)nc3N2)cc(OC)c1OC (stereo not drawn)	–	47.6%	119%	65.2%	125%	62.5%	–	35%	103%	–
CC(=O)Nc1cccc(-n2cnc3cc(-c4ccc(O)cc4)ccc32)c1	20.3%	28.8%	66.7%	66.4%	32.9%	41.1%	–	-17.1% (active)	18.5%	–
COCCOc1ccc(-c2csc(NC(C)=O)n2)cc1NS(=O)(=O)c1cccc2c(N(C)C)cccc12	69.6%	97.6%	105%	86.8%	119%	77.1%	–	88%	84.4%	–
CC1(C)CC[C@]2(C(=O)N3CCCNCC3)CC[C@]3(C)C(=CC[C@@H]4[C@@]5(C)CCC(=O)C(C)(C)[C@@H]5CC[C@]43C)[C@H]2C1	98.7%	103%	104%	116%	115%	117%	–	106%	100%	–

Compound	growth (RPMI-8226 leukemia)	growth (OVCAR-8 ovarian)	growth (OVCAR-5 ovarian)	growth (OVCAR-4 ovarian)	growth (SK-OV-3 ovarian)	growth (IGROV1 ovarian)	growth (OVCAR-3 ovarian)	growth (HS 578T breast)	growth (NCI/ADR-RES ovarian)	growth (SR leukemia) [%]
COc1ccc2c(C3=C(c4c[nH]c5ccccc45)C(=O)N(O)C3=O)coc2c1	72.1%	77.5%	105%	114%	86.5%	77.1%	–	96.4%	99.5%	–
COc1ccc([C@@H]2[C@@H](O)C(=O)N2c2cc(OC)c(OC)c(OC)c2)cc1Cl	28.4%	-11.7% (active)	28.9%	–	23.9%	27.1%	–	8.59% (active)	-21.2% (active)	–
COc1ccc(C2CC(c3ccc(Nc4nc(NCCO)nc(Nc5ccc(Cl)cc5)n4)cc3)=Nc3c(N)nc(N)nc3N2)cc1 (stereo not drawn)	-4.52% (active)	40%	121%	66.9%	112%	74%	–	94.9%	76%	–
CCOC(=O)Nc1cccc(-n2cnc3cc(-c4ccc(O)cc4)ccc32)c1	20.2%	21.8%	41.1%	56%	34%	32.3%	–	16%	7.05% (active)	–
C=CCn1c(SCC(=O)Nc2cccc(C(=O)/C=C/c3ccc(OC)c(OC)c3)c2)nc2ccccc2c1=O	38.7%	89.5%	96.1%	–	108%	90.5%	–	88.9%	91.8%	–
COc1cc2c3c(n(CCCN4CCCCC4)c(=O)c2cc1OC)-c1cc2c(cc1C3=O)OCO2	-47.3% (active)	-63.6% (active)	-96.1% (active)	–	46%	-68.7% (active)	–	-51.2% (active)	-62% (active)	–
O=C1c2c(c3c4cc(O)ccc4oc3c3[nH]c4ccccc4c23)C(=O)N1O	4.71% (active)	12.1%	72.5%	–	-17% (active)	0.286% (active)	–	-8.67% (active)	40.7%	–
CCN1CCN(Cc2ccc(C(=O)Nc3nc4ccc(Oc5ccnc(C(=O)NC)c5)cc4s3)cc2C(F)(F)F)CC1	26.4%	60.8%	76.7%	61%	83.7%	70.3%	–	51.9%	67%	–
O=c1cc(-c2ccccc2)nc2sc(-c3c[nH]c4ccc(F)cc34)nn12	71.9%	62%	77.2%	-14.1% (active)	56.6%	85.4%	–	-4.32% (active)	60.6%	–
COCCOc1ccc(-c2csc(NC(=O)CN3CCN(CCO)CC3)n2)cc1NS(=O)(=O)c1cccc2c(N(C)C)cccc12	54.6%	81.2%	94.2%	96%	92.9%	82.9%	–	70.1%	97.2%	–
CS(=O)(=O)c1nccc(-c2c(-c3ccc(F)c(OCCc4ccccc4)c3)nc3sccn23)n1	54.7%	87.5%	100%	98.4%	121%	59.3%	–	113%	95.9%	–
COC(=O)c1nc(-c2ccc(C)cc2)oc1S(=O)(=O)N1CCN(c2oc(-c3ccccc3)nc2C#N)CC1	97.7%	102%	108%	106%	119%	106%	–	108%	103%	–
Cc1ccc(C2CC(c3ccc(Nc4nc(NCCO)nc(Nc5ccc(Cl)cc5)n4)cc3)=Nc3c(N)nc(N)nc3N2)cc1 (stereo not drawn)	-55.4% (active)	-81% (active)	-63.3% (active)	-54.4% (active)	114%	-63.3% (active)	–	11.9%	-39.8% (active)	–
c1cncc(-c2cn3nc(-c4c[nH]c5ccccc45)sc3n2)c1	63.1%	52.2%	43.4%	83.3%	86.2%	59.8%	–	57.8%	18.3%	–
Nc1nc(N)c2c(n1)NC(c1ccc(Cl)cc1)CC(c1ccc(Nc3nc(NCCO)nc(Nc4ccc(Cl)cc4)n3)cc1)=N2 (stereo not drawn)	-32.5% (active)	17.6%	84.8%	34.6%	100%	37%	–	55.7%	56.5%	–
Cc1ccc(-c2cc(-c3ccc(N(C)C)cc3)n3c(n2)nc2ccccc23)cc1	36.2%	54.2%	109%	60.9%	81.3%	86.2%	–	83%	56.7%	–
Nc1nc(N)c2c(n1)NC(c1ccccc1)CC(c1ccc(Nc3nc(NCCO)nc(Nc4ccc(Cl)cc4)n3)cc1)=N2 (stereo not drawn)	-56.2% (active)	-20% (active)	111%	57.2%	116%	64.3%	–	79.9%	48.4%	–
Cc1ccc(-c2cc(-c3cccc4ccccc34)n3c(n2)nc2ccccc23)cc1	65.2%	58.4%	92.7%	–	100%	59.5%	–	56.5%	67.7%	–
COc1ccc(-c2cc(-c3cccc4ccccc34)n3c(n2)nc2ccccc23)cc1	–	42.1%	81.1%	64.8%	58.4%	48.7%	–	55%	54.2%	–
CS(=O)(=O)c1nccc(-c2c(-c3ccc(F)c(OCc4ccc(F)cc4)c3)nc3sccn23)n1	–	92.1%	97%	99.1%	110%	82.1%	–	85.4%	98%	–
COC(=O)[C@@]1(C)CC[C@]2(C)CC[C@]3(C)C(=CC(=O)[C@@H]4[C@@]5(C)Cc6c(n(CC#CCN7CCN(C)CC7)c7ccccc67)C(C)(C)[C@@H]5CC[C@]43C)[C@@H]2C1	69.5%	93.8%	86.7%	89.7%	122%	89%	–	88.1%	86.5%	–
